# According to publication PMC9838217, “Structure of SALL4 zinc finger domain reveals link between AT-rich DNA binding and Okihiro syndrome”:
# Changes are numbered by the printed parent chain.
# Assays:
# Assay in all cases: HT-SELEX; high values mean tight binding
# Details in all cases: protein: recombinant; vector His6-GST; dsDNA, one strand shown
# SALL4 ZFC4 WT (HT-SELEX) = molecular target: T1, SALL4 ZFC4 WT (HT-SELEX) (Mus musculus, UniProt Q8BX22 870-940)
# T1 sequence: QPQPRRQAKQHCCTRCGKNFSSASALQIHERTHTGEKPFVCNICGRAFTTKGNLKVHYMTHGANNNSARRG
# In short: (§1)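 In triplicate selections of up to 6 cycles, purified recombinant mouse SALL4 zinc finger cluster 4 (residues 870–940, 1 µg) was incubated 10 min at room temperature with library DNA (1.5 µg, then 200 ng) in 100 µl of 10 mM Tris–HCl pH 7.5, 50 mM NaCl, poly(dI-dC) and DTT, and complexes were captured on Ni2+ beads, washed and PCR-amplified. Sequencing was done on MiSeq with scanning for 6-mers. The binding signal is each canonical k-mer's read fraction, reported as fold change against the initial random library.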
# [1] = molecular target: T2, SALL4 ZFC4 R900W (HT-SELEX) (Mus musculus, UniProt Q8BX22 870-940, R900W)
# T2 sequence: T1 sequence with R31W
# In short: as §1
# [2] = molecular target: T3, SALL4 ZFC4 G921D (HT-SELEX) (Mus musculus, UniProt Q8BX22 870-940, G921D)
# T3 sequence: T1 sequence with G52D
# In short: as §1
Sequence,binding signal (SALL4 ZFC4 WT (HT-SELEX)),binding signal [1],binding signal [2]
AGAGAG,0.922 ± 0.0426 fold-change vs cycle 0,1.09 ± 0.0215 fold-change vs cycle 0,1.14 ± 0.0249 fold-change vs cycle 0
TACCTA,1.35 ± 0.0562 fold-change vs cycle 0,1.48 ± 0.0891 fold-change vs cycle 0,1.42 ± 0.0965 fold-change vs cycle 0
CTACCC,0.454 ± 0.0263 fold-change vs cycle 0,0.523 ± 0.00774 fold-change vs cycle 0,0.607 ± 0.0541 fold-change vs cycle 0
AATGGT,1.28 ± 0.0798 fold-change vs cycle 0,1.35 ± 0.0595 fold-change vs cycle 0,1.32 ± 0.061 fold-change vs cycle 0
CGTACC,0.409 ± 0.0203 fold-change vs cycle 0,0.467 ± 0.0146 fold-change vs cycle 0,0.564 ± 0.0582 fold-change vs cycle 0
ATTCCA,1.45 ± 0.0836 fold-change vs cycle 0,1.44 ± 0.0779 fold-change vs cycle 0,1.38 ± 0.106 fold-change vs cycle 0
AGATCT,1.31 ± 0.115 fold-change vs cycle 0,1.45 ± 0.063 fold-change vs cycle 0,1.47 ± 0.0799 fold-change vs cycle 0
ATCAAA,1.96 ± 0.105 fold-change vs cycle 0,1.83 ± 0.114 fold-change vs cycle 0,1.69 ± 0.154 fold-change vs cycle 0
ATTTGC,0.914 ± 0.0535 fold-change vs cycle 0,0.9 ± 0.0391 fold-change vs cycle 0,0.981 ± 0.0312 fold-change vs cycle 0
AGGTTG,0.791 ± 0.0234 fold-change vs cycle 0,0.894 ± 0.0252 fold-change vs cycle 0,0.945 ± 0.0127 fold-change vs cycle 0
CAGTTC,0.794 ± 0.00773 fold-change vs cycle 0,0.912 ± 0.0408 fold-change vs cycle 0,0.935 ± 0.0458 fold-change vs cycle 0
CAGGGA,0.492 ± 0.0092 fold-change vs cycle 0,0.57 ± 0.0327 fold-change vs cycle 0,0.629 ± 0.0495 fold-change vs cycle 0
CAAACA,1.04 ± 0.0367 fold-change vs cycle 0,1.17 ± 0.0357 fold-change vs cycle 0,1.18 ± 0.0394 fold-change vs cycle 0
GCAGGA,0.338 ± 0.0276 fold-change vs cycle 0,0.413 ± 0.0223 fold-change vs cycle 0,0.489 ± 0.0596 fold-change vs cycle 0
CCAGTC,0.437 ± 0.0378 fold-change vs cycle 0,0.533 ± 0.0426 fold-change vs cycle 0,0.62 ± 0.0337 fold-change vs cycle 0
CCGGTA,0.345 ± 0.0119 fold-change vs cycle 0,0.396 ± 0.0133 fold-change vs cycle 0,0.501 ± 0.0627 fold-change vs cycle 0
AGAGTA,1.47 ± 0.0798 fold-change vs cycle 0,1.61 ± 0.0906 fold-change vs cycle 0,1.46 ± 0.121 fold-change vs cycle 0
CAAAGA,1.18 ± 0.0383 fold-change vs cycle 0,1.34 ± 0.0673 fold-change vs cycle 0,1.28 ± 0.0399 fold-change vs cycle 0
CTGTAA,1.29 ± 0.062 fold-change vs cycle 0,1.42 ± 0.0769 fold-change vs cycle 0,1.33 ± 0.121 fold-change vs cycle 0
GACTTA,1.27 ± 0.0397 fold-change vs cycle 0,1.4 ± 0.0678 fold-change vs cycle 0,1.33 ± 0.102 fold-change vs cycle 0
AAATCT,1.82 ± 0.0976 fold-change vs cycle 0,1.85 ± 0.0812 fold-change vs cycle 0,1.72 ± 0.124 fold-change vs cycle 0
CATCTA,1.33 ± 0.0229 fold-change vs cycle 0,1.41 ± 0.0368 fold-change vs cycle 0,1.38 ± 0.068 fold-change vs cycle 0
TCACAA,1.2 ± 0.0727 fold-change vs cycle 0,1.32 ± 0.0623 fold-change vs cycle 0,1.29 ± 0.11 fold-change vs cycle 0
CGTTCA,0.712 ± 0.0321 fold-change vs cycle 0,0.811 ± 0.0256 fold-change vs cycle 0,0.871 ± 0.0211 fold-change vs cycle 0
AAACAC,1.06 ± 0.0292 fold-change vs cycle 0,1.16 ± 0.0244 fold-change vs cycle 0,1.189 ± 0.0109 fold-change vs cycle 0
TAACGA,1.27 ± 0.0588 fold-change vs cycle 0,1.31 ± 0.0864 fold-change vs cycle 0,1.26 ± 0.0862 fold-change vs cycle 0
CAACAG,0.698 ± 0.0379 fold-change vs cycle 0,0.824 ± 0.0446 fold-change vs cycle 0,0.869 ± 0.0293 fold-change vs cycle 0
CCAAGC,0.327 ± 0.034 fold-change vs cycle 0,0.384 ± 0.0115 fold-change vs cycle 0,0.516 ± 0.0505 fold-change vs cycle 0
TGTGAA,1.23 ± 0.0362 fold-change vs cycle 0,1.38 ± 0.0419 fold-change vs cycle 0,1.29 ± 0.0621 fold-change vs cycle 0
AATTAG,1.92 ± 0.0642 fold-change vs cycle 0,1.97 ± 0.0604 fold-change vs cycle 0,1.75 ± 0.104 fold-change vs cycle 0
